# Data reported in PubChem BioAssay AID1918 (Vanderbilt High Throughput Screening Facility, 2009).
# The campaign covered roughly 130,000 compounds. About 2,500 (1.9%) were called active. The sample as a whole holds a higher share of actives than the screen did. Unmarked numbers belong to inactive results.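 How the source made its calls: active means signal ratio slope over the read window, or its plate-corrected B-score, at least 3 SD from the plate mean, either direction; inactive means the rest.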
# Biological target: ATP-sensitive inward rectifier potassium channel 1 (Homo sapiens) (UniProt P48048)
# Experiment: ROMK potassium channel modulators, primary screen, cell-based, thallium flux, MLSMR library (AID 1918);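 further: B-score of the F/F0 ratio slope over 7 to 12 s after thallium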
# Details: Tet-inducible ROMK, thallium flux fluorescence; at 10 µM; actives lie on both sides
# Sequence of ATP-sensitive inward rectifier potassium channel 1 (Homo sapiens) (P48048 whole entry, looked up): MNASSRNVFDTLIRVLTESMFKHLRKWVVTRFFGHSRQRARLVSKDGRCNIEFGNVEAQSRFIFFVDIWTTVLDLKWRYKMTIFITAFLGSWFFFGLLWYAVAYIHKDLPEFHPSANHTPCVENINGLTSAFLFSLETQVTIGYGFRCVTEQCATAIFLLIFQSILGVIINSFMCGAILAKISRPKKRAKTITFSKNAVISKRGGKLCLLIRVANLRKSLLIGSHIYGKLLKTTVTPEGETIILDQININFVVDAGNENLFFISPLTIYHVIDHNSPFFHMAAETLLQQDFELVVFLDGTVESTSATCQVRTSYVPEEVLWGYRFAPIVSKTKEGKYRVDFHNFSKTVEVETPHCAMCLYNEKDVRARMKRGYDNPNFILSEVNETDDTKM
row,Compound,B-score
1,CC(C)C(c1nnnn1C(C)(C)C)N1CCN(Cc2cccnc2)CC1 (stereo unspecified),1.58
2,CSc1nc2nc3c(c(=O)n2[nH]1)CCC3,1.45 (active)
3,COc1cccc2c(N/N=C/c3ccco3)cc(C)nc12,-0.776
4,CCCCCCCNc1nc(Cl)nc(NCCO)n1,-0.271
5,C=CCc1ccc(OCC(O)CN2CCN(Cc3ccccc3)CC2)c(OC)c1 (stereo unspecified),-1.83
6,Cc1ccccc1C(OCC(O)CN1CCCCC1CCO)c1ccccc1 (stereo unspecified),-4.16 (active)
7,O=C(N/N=C/c1ccccn1)c1ccc(S(=O)(=O)N2CCCCCC2)cc1,1.67
8,O=C(N/N=C/c1ccc([N+](=O)[O-])cc1)c1c[nH]c2ccccc12,-0.0103
9,CCOc1cccc(C(=O)Nc2nnc(-c3cccs3)s2)c1,1.45
10,CCOc1ccc(-n2cnnn2)cc1S(=O)(=O)N1CCC(C)CC1C (stereo unspecified),-3.15 (active)
11,Cc1nc(-c2ccccc2)sc1C(=O)/C=C/N(C)C,0.143
12,O=C(COC(=O)CC1CC2CCC1C2)NC(=O)NC1CCCC1 (stereo unspecified),-0.0323
13,CCNC(=O)COC(=O)/C=C/c1c(C)nn(Cc2cccc(OC)c2)c1Cl,-0.509
14,Cc1ccc(S(=O)(=O)C2(S(=O)(=O)c3ccc(C)cc3)CCCC2)cc1,3.4 (active)
15,COc1ccc(CC(=O)Nc2cc(S(=O)(=O)N3CCCCC3)ccc2N2CCN(C)CC2)cc1,0.269
16,COc1ccc(CC(=O)NC(C)CCc2ccccc2)cc1 (stereo unspecified),-0.201
17,COc1cccc(C(=O)Nc2cccnc2)c1OC,1.32
18,CC(C)OCCCNC(=O)C1CC(=O)N(C2CCCCCCC2)C1 (stereo unspecified),-0.488
19,COc1ccc(-c2ccc(CNCCCN3CCOCC3)o2)cc1Cl,-0.161
20,COc1ccccc1N1CCN(C(=O)c2ccc(Cl)c(S(=O)(=O)N3CCCC3)c2)CC1,-0.388
21,Cc1cc(NC(=O)OC(C)C)ccc1-c1ccc(NC(=O)OC(C)C)cc1C,0.938
22,N#C/C(C(=S)Nc1ccccc1)=C1/NN=C(N2CCOCC2)N1c1ccccc1,0.219
23,O=c1c(-c2ccc3c(c2)OCCO3)c(C(F)(F)F)oc2cc(O)cc(O)c12,-5.2 (active)
24,Cc1cccn2c(=O)c3cc(C(=O)N4COCC4(C)C)n(C)c3nc12,-4.56 (active)
25,CSc1ccc(CNCCN2CCOCC2)cc1,-0.131
26,O=C(Nc1cccc(Cl)c1N1CCOCC1)c1ccc2c(c1)OCCO2,-0.937
